Records with an inconclusive call do not appear. The source made the active and inactive calls. How the source made its calls: active means hit-call score of the fitted dose curve at least 0.9, where 1 is the maximum; inconclusive means response in the unintended direction; inactive means score below 0.9. Peptide text beside a SMILES is read from it.

One assay is described as follows: ACEA_AR_agonist_AUC_viability: ACEA Biosciences xCELLigence Real-Time Cell Analysis on Androgen Receptor Agonism for Viability (AID 2283775).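 On AC50: viability read 80 hours after compound addition.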 A digest of the protocol:
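22Rv1 cells; impedance growth kinetics; 8-pt 1:4 dilutions from 100 uM top final, ≤0.5% DMSO; n = 2; 80 h read; AUC viability, loss-of-signal vs DMSO.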
Take `CCCCCCCCC(CO)CCCCCC` (stereo not drawn): the result was inactive.

For the molecule `Oc1ccc(-c2ccccc2)c(Cl)c1`, the molecule was called inactive.

With `COC(=O)[C@H](Cc1ccccc1)NC(=O)[C@@H](N)CC(=O)O` (H-Asp-Phe-OMe), the molecule was classed as inactive.

Take `CCc1cccc(C)c1N`: the molecule was called inactive.

On to `CCCCC/C=C\C/C=C\CCCCCCCC(=O)O`, for which the call was inactive.

As for `CCCCC(=O)O`, the outcome was inactive.

Consider `CCCCCCCCCC[N+](C)(CCCCCCCCCC)CCC[Si](OC)(OC)OC`, for which the concentration at half-maximal activity (AC50) was 5040 nM (active).

Regarding `Cc1cc(C)n(CO)n1`, the call was inactive.

Turning to `CC(=O)OC(C)c1ccccc1` (stereo not drawn), the outcome was inactive.

Consider `CCC(C)(O)CCCC(C)C` (stereo not drawn), for which the call was inactive.

For the molecule `CCN1CN(CC)CN(CC)C1`, the molecule was classed as inactive.

Consider `CCCCCCC=O`, for which the molecule was classed as inactive.

Consider `CCCCCCCCCCCC(=O)N(C)CC(=O)O`, for which the result was inactive.

A further assay can be described thus: ACEA_AR_antagonist_AUC_viability: ACEA Biosciences xCELLigence Real-Time Cell Analysis on Androgen Receptor Antagonism for Viability (AID 2283776).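 Further: 22Rv1 human prostate cancer cells growing on impedance electrode plates; area under impedance growth curve at 80 h after dosing as viability; hits lower the growth signal relative to DMSO meaning cytotoxicity.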 A digest of the protocol: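 Real-time electrical impedance tracks 22Rv1 proliferation after continuous compound exposure (top 100 uM final, 1:4 steps, 8 concentrations). The 80 h area-under-curve serves as the cytotoxicity readout relative to DMSO.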
`CCCCCCOC(=O)CCCCC(=O)OCCCCCC`: the outcome was inactive.

As to `CCCCCCCCC(CO)CCCCCC` (stereo not drawn), the outcome was inactive.

On to `CCOC(=O)c1ccc(C)cc1`, for which the result was inactive.

Consider `Oc1ccccc1Cc1ccccc1O`, for which the AC50 was 1480 nM (active).

Consider `CCCCCCCO`, for which the molecule was classed as inactive.

Turning to `Oc1ccc(-c2ccccc2)c(Cl)c1`, the AC50 is 598 nM (active).

For the molecule `CC(C)=CCCC(C)=CC#N`, the call was inactive.

In the case of `CCCCCC(=O)OCC`, the outcome was inactive.

In the case of `COC(=O)[C@H](Cc1ccccc1)NC(=O)[C@@H](N)CC(=O)O` (H-Asp-Phe-OMe), the result was inactive.

Regarding `CCc1cccc(C)c1N`, the molecule was classed as inactive.

Turning to `CCOC(=O)C1=NOC(c2ccccc2)(c2ccccc2)C1`, the call was inactive.

On to `CCCCC/C=C\C/C=C\CCCCCCCC(=O)O`, for which the result was inactive.

Turning to `CCCCCCOc1ccc(N)cc1`, the result was inactive.

Take `CCCCC(=O)O`: the call was inactive.

In the case of `CCCCCCCCCC[N+](C)(CCCCCCCCCC)CCC[Si](OC)(OC)OC`, the AC50 is 16100 nM (active).

For `CCCCCC[C@@H](O)C/C=C\CCCCCCCC(=O)OCC(O)CO` (stereo partly drawn), the molecule was called inactive.

Take `CCCCCCO`: the outcome was inactive.

For `O=C(O)c1ccc2c(c1)C(=O)OC2=O`, the molecule was called inactive.

As for `CCC1COC(=O)O1` (stereo not drawn), the molecule was called inactive.

On to `Cc1cc(C)n(CO)n1`, for which the molecule was classed as inactive.

With `CC(=O)OC(C)c1ccccc1` (stereo not drawn), the molecule was called inactive.

Regarding `CC(CCC(=O)O)(c1ccc(O)cc1)c1ccc(O)cc1`, the AC50 is 1240 nM (active).

As to `COc1cc(O)c(C(=O)c2ccccc2)cc1S(=O)(=O)O`, the result was inactive.

Consider `CCCCCCCOC(=O)c1ccc(O)cc1`, for which the result was inactive.

Turning to `Cc1ccc(C)c(OCCCC(C)(C)C(=O)O)c1`, the outcome was inactive.

For the molecule `CCC(C)(O)CCCC(C)C` (stereo not drawn), the molecule was called inactive.

With `CCN1CN(CC)CN(CC)C1`, the call was inactive.

Consider `COC(=O)c1ccccc1C`, for which the outcome was inactive.

As to `CCCCCCC=O`, the result was inactive.

On to `CCCCCCCCCCCC(=O)N(C)CC(=O)O`, for which the result was inactive.

One may read the AC50 as the midpoint of the concentration-response curve, whichever way the signal moves.

The values are drawn from PubChem BioAssay (EPA / NIEHS).
